Experimental data: PubChem BioAssay (EPA / NIEHS)
Values joined by “and” are separate entries in the source; they are usually repeats but may differ in a detail not shown here. Equal values may be shown once. Inconclusive results are not listed. A structure can be active in one record and inactive in another. Active and inactive are the calls of the source. The calls were made as follows: active = hit-call score of the fitted dose curve at least 0.9, where 1 is the maximum; inconclusive = response in the unintended direction; inactive = score below 0.9.

Target: Cellular tumor antigen p53 (Homo sapiens) (UniProt P04637)
Assay: TOX21_p53_BLA_p2_ratio: Tox21 HCT-116 p53 Agonism Beta-lactamase Assay, Ratio, Phase 2 (AID 2283592)
Procedure, shortened: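 Read-out is the blue/green (460/530 nm, 405 nm excitation) ratio after 2 h CCF4-AM loading, fitted as gain versus DMSO. Compounds, pinned at 217-fold dilution from DMSO stocks, stayed 16 h on HCT-116 beta-lactamase reporter cells seeded 5 h earlier.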

Sequence of Cellular tumor antigen p53 (Homo sapiens) (P04637 whole entry, looked up): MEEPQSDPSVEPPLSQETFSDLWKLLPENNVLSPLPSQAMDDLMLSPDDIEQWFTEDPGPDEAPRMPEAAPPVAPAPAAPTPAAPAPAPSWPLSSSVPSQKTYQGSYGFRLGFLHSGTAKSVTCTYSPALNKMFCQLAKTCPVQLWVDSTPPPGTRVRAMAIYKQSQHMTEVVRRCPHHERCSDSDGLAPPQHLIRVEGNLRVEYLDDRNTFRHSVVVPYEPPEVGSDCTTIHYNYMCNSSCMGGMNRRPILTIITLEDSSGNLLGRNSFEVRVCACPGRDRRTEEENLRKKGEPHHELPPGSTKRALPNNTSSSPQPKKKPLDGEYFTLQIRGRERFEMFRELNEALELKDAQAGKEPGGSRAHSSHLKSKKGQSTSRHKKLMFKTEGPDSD

Row | Structure (SMILES) | outcome
1 | OCC1CCC(CO)CC1 (stereo unspecified) | inactive
2 | Cc1ccc(C(=O)c2ccccc2)cc1 | inactive
3 | NCCN | inactive
4 | CCC1CO1 (stereo unspecified) | inactive
5 | CCC(C)c1nccnc1OC (stereo unspecified) | inactive
6 | Cc1ccc(C)c(S(=O)(=O)O)c1 | inactive

Test system: not listed separately
Assay: TOX21_p53_BLA_p3_viability: Viability Assessment in the Tox21 HCT-116 p53 Agonism Beta-lactamase Assay, Phase 3 (AID 2283593);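 also: cells exposed to compound for 16 h before reading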
Procedure, shortened: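 Cellular ATP was quantified by CellTiter-Glo luminescence, read after 30 min at room temperature. Beforehand, HCT116 cells (4000/well) received compound 5 h post-seeding, 217-fold diluted from DMSO, then incubated 16 h at 37C.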

Row | Structure (SMILES) | outcome | AC50
7 | c1ccc(CNc2ncnc3c2ncn3C2CCCCO2)cc1 (stereo unspecified) | inactive | –
8 | CCOCCOCC | inactive | –
9 | CN(C)CCOC(c1ccccc1)c1ccccc1 | inactive | –
10 | Oc1c(Cl)cc(Cl)cc1Sc1cc(Cl)cc(Cl)c1O | inactive | 73.1 µM (active) and 36.2 µM (active) and 1.49 µM (active)
11 | COC(=O)CC(C(C)=O)C(=O)OC (stereo unspecified) | inactive | –
12 | CCN(CC)CC | inactive | –
13 | Cc1ccc(S(=O)(=O)O)cc1 | inactive | –
14 | CC(C)C=O | inactive | –

Target: Cellular tumor antigen p53 (Homo sapiens) (UniProt P04637)
Assay: TOX21_p53_BLA_p3_ratio: Tox21 HCT-116 p53 Agonism Beta-lactamase Assay, Ratio, Phase 3 (AID 2283596)
Procedure, shortened: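 Cells were seeded at 4000/well, rested 5 h at 37C, then dosed with DMSO compound solutions (217-fold dilution) for 16 h. CCF4-AM substrate was loaded for 2 h at room temperature, and the 460/530 nm emission ratio was fitted for gain of signal versus DMSO.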

Row | Structure (SMILES) | outcome
15 | Cc1ccc(C(=O)c2ccccc2)cc1 | inactive
16 | CCOCCOCC | inactive
17 | COC(=O)CC(C(C)=O)C(=O)OC (stereo unspecified) | inactive
18 | CC(=O)Nc1ccc(S(N)(=O)=O)cc1 | inactive
19 | NCCN | inactive
20 | CCCCCCCCC1CCC(=O)O1 (stereo unspecified) | inactive
21 | CCCCCCC(C)(C)C(=O)O | inactive
22 | Cc1ccc(C)c(S(=O)(=O)O)c1 | inactive

Target: Cellular tumor antigen p53 (Homo sapiens) (UniProt P04637)
Assay: TOX21_p53_BLA_p5_ratio: Tox21 HCT-116 p53 Agonism Beta-lactamase Assay, Ratio, Phase 5 (AID 2283599)
Procedure, shortened: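 Beta-lactamase reporter ratio (blue 460 nm over green 530 nm, 405 nm excitation) after 2 h CCF4-AM loading, in HCT-116 cells exposed 16 h at 37 C to compounds pinned at 217-fold dilution. Increases relative to DMSO baseline scored.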

Row | Structure (SMILES) | outcome
23 | OCC1CCC(CO)CC1 (stereo unspecified) | inactive
24 | Cc1ccc(C(=O)c2ccccc2)cc1 | inactive
25 | CCOCCOCC | inactive
26 | COC(=O)CC(C(C)=O)C(=O)OC (stereo unspecified) | inactive
27 | CCN(CC)CC | inactive
28 | NCCN | inactive
29 | CCCCCCCCC1CCC(=O)O1 (stereo unspecified) | inactive
30 | CCCC=O | inactive
31 | CCCCCCC(C)(C)C(=O)O | inactive
32 | CC(C)C=O | inactive

Test system: not listed separately
Assay: TOX21_p53_BLA_p5_viability: Viability Assessment in the Tox21 HCT-116 p53 Agonism Beta-lactamase Assay, Phase 5 (AID 2283600)
Procedure, shortened: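 Viability came from CellTiter-Glo ATP luminescence, read after 30 min at room temperature. Before this, HCT-116 p53-bla cells (4000/well) had 16 hours of compound exposure at 37C, with DMSO stocks diluted 217-fold on transfer.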

Row | Structure (SMILES) | outcome
33 | c1ccc(CNc2ncnc3c2ncn3C2CCCCO2)cc1 (stereo unspecified) | inactive
34 | COC(=O)CC(C(C)=O)C(=O)OC (stereo unspecified) | inactive
35 | CCN(CC)CC | inactive
36 | CCCCCCCCC1CCC(=O)O1 (stereo unspecified) | inactive
37 | Cc1ccc(S(=O)(=O)O)cc1 | inactive
38 | CCCC=O | inactive
39 | CCC1CO1 (stereo unspecified) | inactive
40 | CC(C)C=O | inactive

Target: Cellular tumor antigen p53 (Homo sapiens) (UniProt P04637)
Assay: TOX21_p53_BLA_p4_ratio: Tox21 HCT-116 p53 Agonism Beta-lactamase Assay, Ratio, Phase 4 (AID 2283601)
Procedure, shortened: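 Signal is the blue/green (460nm/530nm) ratio of cleaved versus uncleaved CCF4-AM substrate, read after 2 h substrate loading. Cells were HCT116 carrying the p53-responsive beta-lactamase reporter, dosed 16 h at 37C, 5% CO2; CellTiter-Glo measured in parallel.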

Row | Structure (SMILES) | outcome
41 | OCC1CCC(CO)CC1 (stereo unspecified) | inactive
42 | Cc1ccc(C(=O)c2ccccc2)cc1 | inactive
43 | COC(=O)CC(C(C)=O)C(=O)OC (stereo unspecified) | inactive
44 | CCN(CC)CC | inactive
45 | NCCN | inactive
46 | CCCCCCCCC1CCC(=O)O1 (stereo unspecified) | inactive
47 | CCC1CO1 (stereo unspecified) | inactive
48 | CCC(C)c1nccnc1OC (stereo unspecified) | inactive
49 | Cc1ccc(C)c(S(=O)(=O)O)c1 | inactive
50 | CC(C)C=O | inactive
